± gives the standard deviation of the averaged measurements.
Columns and labels:
Test in all cases: promoter activity interaction Z-score (Lux/OD deviation from empty-vector control); higher = stronger promoter induction by the compound
[1] = tested on: E. coli BW25113 acrABp lux reporter
Summary of the method: (§1)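 Low-copy luxCDABE promoter reporters were carried by E. coli BW25113, either wild type or lacking one of three genes, grown in 40 µl LB Lennox in 384-well plates at 37°C. Each compound was run at four 1:2 dilutions in biological duplicates, with OD600 and luminescence read every 30 min for 12 h. Integration used 0–8 h for wild type and 1–9 h for deletion strains, and wells under 10% of the median growth value were removed. Luminescence normalised to growth was fitted against a control, and the Z-transformed residual is the score.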

[2] = tested on: E. coli BW25113 micFp lux reporter
Summary of the method: as §1

[3] = tested on: E. coli BW25113 ompFp lux reporter
Summary of the method: as §1

[4] = tested on: E. coli BW25113 robp lux reporter
Summary of the method: as §1

[5] = tested on: E. coli BW25113 soxSp lux reporter
Summary of the method: as §1

[6] = tested on: E. coli BW25113 tolCp lux reporter
Summary of the method: as §1

[7] = 0.0012 µg/ml, genetic background: wild type
[8] = 0.0012 µg/ml, genetic background: ΔmarA
[9] = 0.0012 µg/ml, genetic background: Δrob
[10] = 0.0012 µg/ml, genetic background: ΔsoxS
[11] = 0.0025 µg/ml, genetic background: wild type
[12] = 0.0025 µg/ml, genetic background: ΔmarA
[13] = 0.0025 µg/ml, genetic background: Δrob
[14] = 0.0025 µg/ml, genetic background: ΔsoxS
[15] = 0.005 µg/ml, genetic background: wild type
[16] = 0.005 µg/ml, genetic background: ΔmarA
[17] = 0.005 µg/ml, genetic background: Δrob
[18] = 0.005 µg/ml, genetic background: ΔsoxS
[19] = 0.0099 µg/ml, genetic background: wild type
[20] = 0.0099 µg/ml, genetic background: ΔmarA
[21] = 0.0099 µg/ml, genetic background: Δrob
[22] = 0.0099 µg/ml, genetic background: ΔsoxS

O=C(O)c1cn(C2CC2)c2cc(N3CCNCC3)c(F)cc2c1=O [Ciprofloxacin]
promoter activity interaction Z-score [1, 7]: -0.0508 ± 0.0034 | promoter activity interaction Z-score [1, 8]: 0.353 ± 0.13 | promoter activity interaction Z-score [1, 9]: 0.173 ± 0.043 | promoter activity interaction Z-score [1, 10]: 0.42 ± 0.15 | promoter activity interaction Z-score [1, 11]: 0.086 ± 0.043 | promoter activity interaction Z-score [1, 12]: 0.398 ± 0.6 | promoter activity interaction Z-score [1, 13]: 0.0723 ± 0.032 | promoter activity interaction Z-score [1, 14]: 0.345 ± 0.36 | promoter activity interaction Z-score [1, 15]: -0.0602 ± 0.085 | promoter activity interaction Z-score [1, 16]: 0.14 ± 0.38 | promoter activity interaction Z-score [1, 17]: -0.262 ± 0.024 | promoter activity interaction Z-score [1, 18]: 0.245 ± 0.15 | promoter activity interaction Z-score [1, 19]: 3.2 ± 0.99 | promoter activity interaction Z-score [2, 7]: -0.234 ± 0.19 | promoter activity interaction Z-score [2, 8]: 0.0327 ± 0.0091 | promoter activity interaction Z-score [2, 9]: -0.0152 ± 0.072 | promoter activity interaction Z-score [2, 10]: 0.0125 ± 0.049 | promoter activity interaction Z-score [2, 11]: -0.177 ± 0.22 | promoter activity interaction Z-score [2, 12]: 0.0702 ± 0.0035 | promoter activity interaction Z-score [2, 13]: 0.0396 ± 0.11 | promoter activity interaction Z-score [2, 14]: 0.236 ± 0.43 | promoter activity interaction Z-score [2, 15]: 0.0988 ± 0.0042 | promoter activity interaction Z-score [2, 16]: 0.222 ± 0.086 | promoter activity interaction Z-score [2, 17]: 0.149 ± 0.08 | promoter activity interaction Z-score [2, 18]: 0.0364 ± 0.036 | promoter activity interaction Z-score [2, 19]: -0.518 ± 0.27 | promoter activity interaction Z-score [2, 20]: -0.126 ± 0.0091 | promoter activity interaction Z-score [2, 21]: -0.163 | promoter activity interaction Z-score [2, 22]: -0.0606 ± 0.43 | promoter activity interaction Z-score [3, 7]: -0.438 ± 0.12 | promoter activity interaction Z-score [3, 8]: -0.0468 ± 0.33 | promoter activity interaction Z-score [3, 9]: -0.155 ± 0.71 | promoter activity interaction Z-score [3, 10]: 0.116 ± 0.044 | promoter activity interaction Z-score [3, 11]: -0.471 ± 0.096 | promoter activity interaction Z-score [3, 12]: -0.00111 ± 0.52 | promoter activity interaction Z-score [3, 13]: -0.691 ± 0.58 | promoter activity interaction Z-score [3, 14]: 0.136 ± 0.14 | promoter activity interaction Z-score [3, 15]: -0.511 ± 0.028 | promoter activity interaction Z-score [3, 16]: -0.0342 ± 0.14 | promoter activity interaction Z-score [3, 17]: -0.495 ± 0.56 | promoter activity interaction Z-score [3, 18]: -0.279 ± 0.43 | promoter activity interaction Z-score [3, 19]: -0.587 ± 0.72 | promoter activity interaction Z-score [4, 7]: 0.0678 ± 0.12 | promoter activity interaction Z-score [4, 8]: 0.253 ± 0.13 | promoter activity interaction Z-score [4, 9]: 0.0957 ± 0.66 | promoter activity interaction Z-score [4, 10]: 1.22 ± 0.77 | promoter activity interaction Z-score [4, 11]: 0.3 ± 0.26 | promoter activity interaction Z-score [4, 12]: -0.0277 ± 0.16 | promoter activity interaction Z-score [4, 13]: 0.0548 ± 0.78 | promoter activity interaction Z-score [4, 14]: 1.24 ± 1.1 | promoter activity interaction Z-score [4, 15]: 0.247 ± 0.46 | promoter activity interaction Z-score [4, 16]: 0.267 ± 0.41 | promoter activity interaction Z-score [4, 17]: -0.0594 ± 0.79 | promoter activity interaction Z-score [4, 18]: 0.171 ± 0.16 | promoter activity interaction Z-score [4, 19]: -0.624 ± 0.76 | promoter activity interaction Z-score [4, 20]: -0.611 | promoter activity interaction Z-score [5, 7]: -0.0335 ± 0.15 | promoter activity interaction Z-score [5, 8]: 0.12 ± 0.047 | promoter activity interaction Z-score [5, 9]: 0.0163 ± 0.22 | promoter activity interaction Z-score [5, 10]: 0.466 ± 0.26 | promoter activity interaction Z-score [5, 11]: -0.17 ± 0.048 | promoter activity interaction Z-score [5, 12]: 0.0948 ± 0.18 | promoter activity interaction Z-score [5, 13]: -0.0974 ± 0.25 | promoter activity interaction Z-score [5, 14]: 0.326 ± 0.014 | promoter activity interaction Z-score [5, 15]: 0.14 ± 0.19 | promoter activity interaction Z-score [5, 16]: 0.125 ± 0.098 | promoter activity interaction Z-score [5, 17]: 0.0524 ± 0.27 | promoter activity interaction Z-score [5, 18]: 0.682 ± 0.7 | promoter activity interaction Z-score [5, 19]: 0.127 ± 0.063 | promoter activity interaction Z-score [5, 20]: 0.0874 ± 0.13 | promoter activity interaction Z-score [5, 21]: -0.378 ± 0.17 | promoter activity interaction Z-score [5, 22]: 3.89 ± 2.3 | promoter activity interaction Z-score [6, 7]: 0.3 ± 0.42 | promoter activity interaction Z-score [6, 8]: 0.215 ± 0.83 | promoter activity interaction Z-score [6, 9]: -0.563 ± 1 | promoter activity interaction Z-score [6, 10]: 0.363 ± 0.45 | promoter activity interaction Z-score [6, 11]: 0.307 ± 0.13 | promoter activity interaction Z-score [6, 12]: -0.633 ± 0.058 | promoter activity interaction Z-score [6, 13]: -0.452 ± 0.41 | promoter activity interaction Z-score [6, 14]: 0.599 ± 0.74 | promoter activity interaction Z-score [6, 15]: 0.224 ± 0.038 | promoter activity interaction Z-score [6, 16]: 0.452 ± 0.24 | promoter activity interaction Z-score [6, 17]: -0.267 ± 1.4 | promoter activity interaction Z-score [6, 18]: 0.965 ± 0.61 | promoter activity interaction Z-score [6, 19]: -0.238 ± 0.84 | promoter activity interaction Z-score [6, 20]: 0.207 ± 0.2 | promoter activity interaction Z-score [6, 21]: -2.22 ± 0.97 | promoter activity interaction Z-score [6, 22]: 1.85 ± 0.19
